Bioassay records as filed in PubChem.
Compounds with a hit are over-represented: about 3.2% of the library has one in this group of screens.
BRCA1 expr up – BRCA1 expression activation. MCF7-BRCA1-FFLuc reporter, luminescence, 48 h; response scale: scaled: vehicle 0%, 10 µM genistein 100%. Potency, µM (titrated, usually from 46.1 µM), most hits filed as activators. 380,000 tested, 1.1% active. AID 624202; also: nearly all actives have a fitted effect of over 80% in size
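MCF7-BRCA1-FFLuc, 2000 cells/well; 2 h attach, 37 °C/5% CO2; compound 48 h; luciferase substrate 15 min; luminescence end-point. Norm. to genistein 10 microM max activation and DMSO; concentration-response curves fitted.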
p53 reactivation – mutant p53 re-activation in reporter cells | H1299 p53-A138V BP100-luciferase reporter, luminescence, 24 h | Potency, µM (titrated, usually from 92.2 µM), usual class: activators | 320,000 tested, 0.063% active | AID 504706; also: nearly all actives have a fitted effect of over 45% in size
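p53-null H1299 cells stably carrying temperature-sensitive p53-A138V and a BP100-luciferase reporter were pinned with compounds (4-point, 1:5 series) and held 24 hrs at 37 deg C. Luminescence was read 10 min after detection reagent.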
Nrf2 ARE act – activators of Nrf2 (ARE) signaling | AREc32 ARE-luciferase reporter (MCF7-derived line), luminescence, 24 h | 410,000 tested, 0.31% active | Potency, µM (doses to about 46.1 µM), actives largely listed as activators; also: nearly all actives have a fitted effect of over 65% in size
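For detection, Steady-Glo was added and plates sat 30 min at RT; before that, AREc32_Fluc cells grown overnight in OPTI-MEM/5% FBS had been treated with 23 nL compound for 24 hr at 37 deg C.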
Nrf2 block – blocks Nrf2 signaling; A549 ARE-Fluc reporter, luciferase luminescence, 18-24 h; Potency, µM (top dose mostly 46 µM), actives largely listed as inhibitors; 360,000 tested, 2.1% active; AID 504444; also: nearly all actives have a fitted effect of over 60% in size
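A549 ARE_Fluc cells, 5000/well, 5% FBS OPTI-MEM; compounds in dose-response, 18-24 h at 37 °C/5% CO2; CellTiter-Fluor viability read (Ex 405/Em 525), then BugLite luciferase luminescence = Nrf2 activity.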
IL-2 act – activators of IL-2; IL-2 activation reporter assay, cell-based qHTS; stimulated with anti-CD3/CD4/CD28 beads; in transgenic mouse T cells; activation, % (series mostly up to about 46 µM); 360,000 tested, 0.065% active; in the data active = activation above about 50%; inconclusive = mostly about 30% to 49%
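Unstimulated transgenic mouse T cells preincubated 60 min with compound, then stimulated with anti-CD3/anti-CD4-coated beads plus anti-CD28 for 18 h at 37 degrees C. IL-2 response read as EGFP and DsRed fluorescence by plate cytometry.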
A549 tox – kills or reduces viability of A549 cells in Nrf2 counter-screen | A549 ARE-Fluc cells, CellTiter-Fluor viability, 18-24 h | 390,000 tested, 0.16% active | AID 504648 | Potency, µM (titrated, usually from 46 µM), usual class: inhibitors
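A549 ARE_Fluc cells in 5% FBS OPTI-MEM were exposed to compounds in concentration-response for 18-24 h at 37 deg C. Viability was read by CellTiter-Fluor fluorescence (Ex 405/Em 525) after 30 min, before the luciferase read.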
Numbers stand for hits. Unless noted, calls follow the shape of the dose curve; as a rule, active = well fitted curve in the direction sought with a large enough effect; inconclusive = small, poorly fitted or top-dose-only effect, or another doubt; inactive = no such curve, though single readings can be large; an effect the other way counts as inactive or inconclusive.

How did O=C1C(=Cc2ccccc2)N2CCC1CC2 do in these assays?
BRCA1 expr up: inactive; Nrf2 ARE act: inactive; Nrf2 block: inconclusive; IL-2 act: inactive; A549 tox: inactive

What do the screens show for `Cc1cc(-c2ccccc2)cc(-c2ccccc2)[n+]1CCc1ccccc1`?
BRCA1 expr up: inactive; p53 reactivation: inactive; Nrf2 ARE act: inactive; Nrf2 block: inconclusive; IL-2 act: inactive; A549 tox: inactive

How did Cc1ccc(S(=O)(=O)NP(=O)(Oc2ccccc2)Oc2ccccc2)cc1 do in these assays?
BRCA1 expr up: inactive; p53 reactivation: inactive; Nrf2 ARE act: inactive; Nrf2 block: inactive; IL-2 act: inactive; A549 tox: inactive

How did CCC(=O)Nc1ccc(Cl)c(Cl)c1 do in these assays?
BRCA1 expr up: inactive; Nrf2 ARE act: inactive; Nrf2 block: inconclusive; IL-2 act: inactive; A549 tox: inactive

What do the screens show for `Cc1ccc(-c2nc3ncccc3o2)cc1NC(=O)c1cccc(OCC(C)C)c1`?
Nrf2 ARE act: inactive; Nrf2 block: inconclusive; A549 tox: inactive

How did COC(=O)C1=C(c2ccc(-c3ccccc3)c(F)c2)C[C@@H]2CC[C@H]1N2C(=O)NCCNC(C)=O do in these assays?
BRCA1 expr up: inactive; p53 reactivation: inactive; Nrf2 ARE act: inactive; Nrf2 block: inactive; IL-2 act: inactive; A549 tox: inactive

How did CCN(CC)C(=O)c1ccc(NC(=O)COc2ccc(-c3nn(C)c(=O)c4ccccc34)cc2)cc1 do in these assays?
BRCA1 expr up: inactive; p53 reactivation: inactive; Nrf2 ARE act: inactive; Nrf2 block: inconclusive; IL-2 act: inactive; A549 tox: inactive

How did C[CH2][Hg][S]c1ccccc1C(=O)O do in these assays?
BRCA1 expr up: inactive; Nrf2 ARE act: inconclusive; Nrf2 block: inconclusive; IL-2 act: inactive; A549 tox: 16µM

What do the screens show for `Cc1ccc(NC(=O)COc2ccc(-c3nn(C)c(=O)c4ccccc34)cc2)c(C)c1`?
Nrf2 ARE act: inactive; Nrf2 block: 18µM; A549 tox: inactive

What do the screens show for `COC(=O)C1=C(c2ccc(F)cc2OCc2ccccc2)C[C@@H]2CC[C@H]1N2C(=O)NCCOc1ccccc1Cl`?
BRCA1 expr up: inactive; p53 reactivation: inactive; Nrf2 ARE act: inactive; Nrf2 block: inconclusive; IL-2 act: inactive; A549 tox: inconclusive

How did Fc1ccc(C[n+]2c(-c3ccccc3)cc(-c3ccccc3)cc2-c2ccccc2)cc1 do in these assays?
BRCA1 expr up: inactive; p53 reactivation: inactive; Nrf2 ARE act: inactive; Nrf2 block: 18µM; IL-2 act: inactive; A549 tox: inconclusive

Results for CC(=O)OC1CC(OC2C(O)CC(OC3C(O)CC(OC4CCC5(C)C(CCC6C5CCC5(C)C(C7=CC(=O)OC7)CCC65O)C4)OC3C)OC2C)OC(C)C1OC1OC(CO)C(O)C(O)C1O (stereo unspecified) ?
BRCA1 expr up: inconclusive; Nrf2 ARE act: inactive; Nrf2 block: 0.037µM; IL-2 act: inactive; A549 tox: inconclusive

Results for CCC(=O)Nc1ccc(-c2ccc(N3CCN(C)CC3)nn2)cc1 ?
BRCA1 expr up: inconclusive; p53 reactivation: inconclusive; Nrf2 ARE act: inactive; Nrf2 block: inactive; IL-2 act: inactive; A549 tox: inactive

Results for O=C(Oc1ccc([N+](=O)[O-])cc1)N1CCN(/[N+]([O-])=N/Oc2ccc([N+](=O)[O-])cc2[N+](=O)[O-])CC1 ?
BRCA1 expr up: inactive

Results for N#Cc1cc2c(nc1SCC(=O)Nc1cc(Cl)ccc1Cl)C1CCN2CC1 ?
BRCA1 expr up: inactive; p53 reactivation: 45µM; Nrf2 ARE act: inactive; Nrf2 block: inactive; IL-2 act: inactive; A549 tox: inconclusive

What do the screens show for `COc1ccc(C(=O)NCCn2cc(SC(C)c3ccccc3)c3ccccc32)cc1OC` (stereo unspecified)?
BRCA1 expr up: inactive; Nrf2 ARE act: inactive; Nrf2 block: 23µM; A549 tox: inactive

What do the screens show for `O=c1[nH]c(=S)[nH]c(O)c1N=Nc1ccc(S(=O)(=O)N2CCc3ccccc32)cc1`?
BRCA1 expr up: inactive; p53 reactivation: inactive; Nrf2 ARE act: 8.9µM; Nrf2 block: inactive; IL-2 act: inactive; A549 tox: inactive

Results for O=C(O)c1ccccc1SCC(=O)N1c2ccccc2Sc2ccccc21 ?
BRCA1 expr up: inactive; p53 reactivation: inactive; Nrf2 ARE act: inconclusive; Nrf2 block: inactive; IL-2 act: inactive; A549 tox: inactive

How did Cc1ccc(NC(=O)C2CCN(C(=O)c3cnn(-c4ccccc4)c3-n3cccc3)CC2)cc1Cl do in these assays?
BRCA1 expr up: inactive; Nrf2 ARE act: inactive; Nrf2 block: inconclusive; A549 tox: inactive

What do the screens show for `Cc1cccc(OCCn2c(=O)oc3ccc(C)cc32)c1`?
BRCA1 expr up: 8.9µM; p53 reactivation: inactive; Nrf2 ARE act: inactive; Nrf2 block: inactive; IL-2 act: inactive; A549 tox: inactive

Results for COC(=O)C1=C(c2cccc(OCc3ccccc3)c2)C[C@@H]2CC[C@H]1N2C(=O)NCCOc1ccc(OC)cc1 ?
BRCA1 expr up: inactive; p53 reactivation: inactive; Nrf2 ARE act: inactive; Nrf2 block: 15µM; IL-2 act: inactive; A549 tox: inactive

What do the screens show for `CCC(=O)Nc1ccc(C(=O)OCc2ccccc2Cl)cc1`?
BRCA1 expr up: 7.1µM; p53 reactivation: inactive; Nrf2 ARE act: inactive; Nrf2 block: inactive; IL-2 act: inactive; A549 tox: inactive

Results for CC(=O)NCC(N)C(=O)c1ccc(Cl)c(Cl)c1 (stereo unspecified) ?
BRCA1 expr up: inactive

How did Cc1ccc(C)c(NP(=O)(Oc2ccccc2)Oc2ccccc2)c1 do in these assays?
BRCA1 expr up: inactive; p53 reactivation: inactive; Nrf2 ARE act: inactive; Nrf2 block: 21µM; IL-2 act: inactive; A549 tox: inconclusive

What do the screens show for `COc1ccccc1N1CCN(C(=O)c2cc3c(-c4ccccc4F)nn(C)c3s2)CC1`?
Nrf2 ARE act: inactive; Nrf2 block: inconclusive; A549 tox: inactive

Results for Cc1ccccc1-c1nc(CS(=O)CC(=O)N2CCN(c3cc(Cl)ccc3C)CC2)c(C)o1 (stereo unspecified) ?
Nrf2 ARE act: inactive; Nrf2 block: inconclusive; A549 tox: inactive

How did CN(C)c1ccc(/C=C2/C(=N\O)C3CCN2CC3)cc1 do in these assays?
BRCA1 expr up: 4µM; p53 reactivation: inactive; Nrf2 ARE act: inactive; Nrf2 block: inconclusive; IL-2 act: inactive; A549 tox: inactive
